Sampled rows, rich in hits. Any-hit rate of the full collection: about 13%.
HCV inh – blocks hepatitis C virus. Huh7.5.1 HCVcc-Cre infection, luciferase reporter, 44 h. Potency, µM (titrated, usually from 41.8 µM), usual class: inhibitors. 340,000 tested, 3.4% active. AID 651820
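Compounds are dispensed onto cells plated 4 h earlier at 1,000 per well, with HCVcc-Cre virus (about 0.5 moi) added next. Following 44 h of culture, luminescent signal is measured for 15 sec after 15 min with substrate at room temperature.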
HCMV antiviral – blocks human cytomegalovirus replication; AID 1259415; 410,000 tested, 4.5% active; HFF cells, HCMV-luciferase reporter, 72 h; active compounds read low; activity change, negative = inhibition, % at 57.5 µM; in the data active means activity change below about -60%; inconclusive means no clear call, values can overlap the other calls; inactive means above about -39%
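Two-dose cell screen: HFF monolayers treated with compounds and infected with luciferase-expressing HCMV at 1 PFU/cell, 72 h at 37C, then lysed for luciferase measurement.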
Pf growth 48h – inhibits P. falciparum growth in the first generation, 48 h; P. falciparum luciferase growth in erythrocytes, 48 h; Potency, µM (highest dose often 28.7 µM), most hits filed as inhibitors; 310,000 tested, 5.9% active; AID 504832
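Firefly luciferase activity from engineered P. falciparum reports growth; inhibitors lower the luminescent signal. Cultures contained 2% hematocrit erythrocytes at 0.1% final parasitemia.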
Pf growth 96h – P. falciparum growth inhibition at 96 hour, primary screen for plastid delayed-death inhibitors; P. falciparum luciferase reporter growth, 96 h; Potency, µM (titrated, usually from 28.7 µM), actives largely listed as inhibitors; 320,000 tested, 6.9% active; AID 504834
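P. falciparum expressing integrated firefly luciferase grown in erythrocytes (2% hematocrit, 0.05% parasitemia final) with compounds for 96 hours at 37 C, 5% CO2. Growth inhibition read as loss of luminescence after adding luciferase detection reagent.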
Of the large screens only hits and unclear results are named; the others gave an inactive call; ! = not confirmed by another sample. Unless noted, the call rests on the fitted dose curve; in most records, active means well fitted inhibition curve with a large enough effect; inconclusive means small, poorly fitted or top-dose-only effect, or another doubt; inactive means no such curve, though single readings can be large or run the other way.

COc1ccc(C2=NCCn3nc4cc([N+](=O)[O-])ccc4c32)cc1	HCV inh inconclusive, Pf growth 48h inconclusive, Pf growth 96h inconclusive
COc1ccc(C(=O)O)cc1S(=O)(=O)Nc1cc(C(F)(F)F)ccc1N1CCCCC1	none (no result: HCV inh, Pf growth 48h, Pf growth 96h)
COc1ccc(OC)c(CC(=O)NC(c2ccccc2)c2ccccc2)c1	HCV inh inconclusive, Pf growth 48h inconclusive, Pf growth 96h 6.57µM
COc1ccc(NCc2cc(=O)[nH]c3ccccc23)cc1	none
O=C(Nc1nc(-c2ccccc2)cs1)c1ccco1	none
C/C(=C(/CCOC(=O)C(C)C)SS/C(CCOC(=O)C(C)C)=C(\C)N(C=O)Cc1cnc(C)nc1N)N(C=O)Cc1cnc(C)nc1N	Pf growth 96h inconclusive (no result: HCV inh, HCMV antiviral)
CCCC(=O)Nc1c(C)n[nH]c1C	Pf growth 96h 0.59µM
CCc1ccc(-n2nc3ccc(NC(=O)c4cc(Cl)c(OC)c(Cl)c4)cc3n2)cc1	none (no result: HCV inh, Pf growth 48h, Pf growth 96h)
COc1ccc(OC)c(NC(=O)N2CCN(Cc3nc4ccc(C)cc4o3)CC2)c1	none (no result: HCV inh, Pf growth 48h, Pf growth 96h)
Cc1ccc(C)c(NC(=O)CCOc2ccccc2)c1	HCMV antiviral -67.5!, Pf growth 96h inconclusive
Cc1ccc(C(=O)Nc2cccc(C(F)(F)F)c2)cc1Nc1ncnc2nc[nH]c12	HCMV antiviral inconclusive, Pf growth 48h 13µM, Pf growth 96h 13µM (no result: HCV inh)
O=C(CC1C(=O)NCCN1C(=O)Nc1ccccc1)Nc1ccc(F)cc1 (configuration not stated)	none
CCOc1ccc(S(=O)(=O)Nc2ccc(OC)c(Cl)c2)c2cccnc12	none (no result: HCV inh, Pf growth 48h, Pf growth 96h)
CN(C)CCCNc1nc(-c2ccccc2)nc2ccccc12	Pf growth 48h inconclusive, Pf growth 96h inconclusive
COc1ccc(C)cc1NC(=O)CN(c1ccccc1F)S(C)(=O)=O	none
COc1ccc(Cn2nnnc2C(c2cc3ccc(OC)cc3[nH]c2=O)N2CCC(C)CC2)cc1 (configuration not stated)	Pf growth 96h 9.3µM (no result: Pf growth 48h)
O=C(N/N=C/c1ccc([N+](=O)[O-])s1)c1ccncc1	HCV inh inconclusive, Pf growth 48h 4.7µM, Pf growth 96h 1.5µM (no result: HCMV antiviral)
COC(=O)c1ccc(Cl)cc1NC(=O)NC(C)c1c(-n2cccc2)sc(C)c1C (configuration not stated)	none (no result: HCV inh, Pf growth 48h, Pf growth 96h)
Cc1c(C(=O)N2CCOCC2)c(S(=O)(=O)Nc2ccc(C(C)C)cc2)c(C)n1C	Pf growth 96h 10µM
O=C(/C=C\c1ccco1)Nc1nc(-c2ccc3ccccc3c2)cs1	HCV inh inconclusive, HCMV antiviral -75.8
CC(C)c1ccc2[nH]c(O)c(N=NC(=O)c3cccc(S(=O)(=O)N4CCCCC4)c3)c2c1	HCV inh 11µM, Pf growth 48h inconclusive, Pf growth 96h 9.3µM
Cc1[nH]nc2c1C(c1cc(Br)cs1)C(C#N)=C(N)O2 (configuration not stated)	HCV inh inconclusive, HCMV antiviral -98, Pf growth 96h inconclusive
OC(CNCc1ccc(Cl)cc1)(c1ccccc1)c1ccc(F)cc1 (configuration not stated)	Pf growth 48h 13µM, Pf growth 96h inconclusive
NNc1nc(NCc2ccccc2)nc(N2CCOCC2)n1	HCV inh inconclusive, Pf growth 48h inconclusive
Cc1ccc(N(C(C)C(=O)N2CCOCC2)S(C)(=O)=O)cc1C (configuration not stated)	Pf growth 48h inconclusive, Pf growth 96h 9.3µM
C/C(=N\NC(=O)c1ccc(Cn2cc([N+](=O)[O-])cn2)o1)c1cccc(NC(=O)c2cccnc2)c1	Pf growth 96h 4.1µM
CCN(c1ccccc1)S(=O)(=O)c1ccc(OC)c(NC(=O)C2=NN(c3ccccc3)C(=O)CC2)c1	HCV inh inconclusive, Pf growth 48h 12µM, Pf growth 96h inconclusive
COc1cccc(C2CC(c3c(-c4ccccc4)c4cc(Cl)ccc4[nH]c3=O)=NN2S(C)(=O)=O)c1OC (configuration not stated)	HCV inh 11µM, Pf growth 48h 7.4µM (no result: Pf growth 96h)
Cc1ccc(CNC(=O)CCCCn2c(=O)c3ccccc3n(Cc3ccc(Cl)cc3)c2=O)cc1	none (no result: HCV inh, Pf growth 48h, Pf growth 96h)
Cc1nn(C(C)(C)C)c(C)c1/C=N/OC(=O)Nc1ccc(Cl)cc1	HCV inh inconclusive, HCMV antiviral -101
O=C(COC(=O)CNC(=O)c1ccc([N+](=O)[O-])o1)Nc1ncc(Cl)cc1Cl	Pf growth 48h inconclusive, Pf growth 96h inconclusive
CCn1c(SCC(=O)c2c[nH]c3ccccc23)nc2cc(S(=O)(=O)N3CCOCC3)ccc21	HCV inh inconclusive, HCMV antiviral inconclusive, Pf growth 48h 9.3µM, Pf growth 96h 2.3µM
Cn1cccc1/C=N/NC(=O)c1sc2cc(Cl)ccc2c1Cl	Pf growth 96h 2.3µM
COc1cc2c(C#N)c(N3CCN(c4ccccc4OC)CC3)nc(N)c2c(N)n1	HCV inh inconclusive, Pf growth 48h 2.1µM, Pf growth 96h 8.3µM
CCOC(=O)C1CCN(c2cc3c(cc2NC(=O)c2ccccc2F)n(C)c(=O)n3C)CC1	HCV inh 11µM, Pf growth 48h inconclusive
Oc1ccccc1-c1cc(C(F)(F)F)nc(-c2ccccc2)n1	Pf growth 48h inconclusive, Pf growth 96h inconclusive
CC(CN1CCN(CC(C)C(=O)c2ccccc2)CC1)C(=O)c1ccccc1 (configuration not stated)	none (no result: Pf growth 48h, Pf growth 96h)
CC1=CCC2CC1C2(C)C (configuration not stated)	none (no result: HCV inh, HCMV antiviral)
COc1ccc(C(=O)Nc2ccc(-n3nncc3-c3ccc(OC)c(OC)c3)cc2)cc1	none (no result: HCV inh, Pf growth 48h, Pf growth 96h)
NC(=O)[C@H]1CC2(CC(c3cccc(NC(=O)COc4ccc(Cl)cc4)c3)=NO2)CN1C(=O)Cc1ccc([N+](=O)[O-])cc1 (some centres not stated)	HCV inh 1.6µM, HCMV antiviral -78, Pf growth 48h 8.3µM, Pf growth 96h 12µM
O=C(Cn1nc2c(cc1=O)CCCC2)NCc1ccccc1	none (no result: HCV inh, Pf growth 48h, Pf growth 96h)
COc1ccc(C(=O)Nc2cccc(S(=O)(=O)N3CCCC3)c2)cc1S(=O)(=O)N1CCOCC1	HCV inh inconclusive (no result: Pf growth 48h, Pf growth 96h)
O=[N+]([O-])c1cccc(/C=N/Nc2nc(NCc3ccccc3)nc(N3CCOCC3)n2)c1O	Pf growth 48h 6.6µM, Pf growth 96h inconclusive
CCOc1ccc(/C=C/C(=O)C(C(N)=O)=C2SCCS2)cc1	HCMV antiviral -72.9, Pf growth 96h inconclusive
O=C(C1CC(c2ccc(F)cc2)=NO1)N1CCCc2ccccc21 (configuration not stated)	Pf growth 96h 2.08µM
O=C1C(c2cccc(Br)c2)N(CCc2ccccc2)C(=O)CN1C1CCCCC1 (configuration not stated)	none (no result: HCV inh, Pf growth 48h, Pf growth 96h)
CCOC(=O)[C@H]1[C@H]2COc3cc(OC)ccc3[C@@H]2N2C(=O)c3ccc(F)cc3NC(=O)[C@@]12C	HCV inh inconclusive, Pf growth 48h inconclusive, Pf growth 96h inconclusive
COc1ccc(C(=O)Nc2ccc(C)cn2)cc1S(=O)(=O)N1CCCc2ccccc21	HCV inh 4.5µM, HCMV antiviral inconclusive, Pf growth 48h 12µM, Pf growth 96h inconclusive
COc1ccc(O[C@H]2C=C[C@@H](c3ccccc3)O[C@@H]2COC(=O)CCC(C)=NO[C@@H]2O[C@H](COC(C)=O)[C@@H](OC(C)=O)[C@H](OC(C)=O)[C@H]2OC(C)=O)cc1	Pf growth 96h inconclusive (no result: HCMV antiviral)
Cc1ccc(C(=O)COC(=O)CCC(=O)Nc2ccc(Oc3cc(C)ccc3C(C)C)cc2)cc1	none (no result: HCV inh, Pf growth 48h, Pf growth 96h)
C=CCNC(=O)CC(=O)N/N=C/c1ccc(C(=O)OC)cc1	HCMV antiviral -67
Cc1ccc(CNC(=O)CCc2nc(-c3cccs3)no2)cc1	HCMV antiviral -75, Pf growth 96h inconclusive (no result: Pf growth 48h)

Bioassay records from PubChem.
